In the library only some 12% were active in any assay of this set; here they are far more common.
HP1b binding inh: HP1-beta chromodomain-methylated histone interaction inhibition; P83916; AlphaScreen HP1-beta / biotin-H3K9me3 peptide binding; Potency, µM (doses to about 114 µM), most hits filed as inhibitors; hit rate 0.56% among 390,000; AID 540317; also: nearly all actives have a fitted effect of over 70% in size
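HP1-beta protein (50 nM final) preincubated 30 min at room temperature with biotinylated H3(1-18)K9me3 peptide (50 nM) in PBS pH 7.4, 0.01% Tween-20, then compound added for 30 min. AlphaScreen streptavidin donor/nickel chelate acceptor beads (10 ug/mL final), 30 min dark, luminescence read.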
BAZ2B block: inhibitors of human BAZ2B bromodomain. Q9UIF8. AlphaScreen BAZ2B-H3K14Ac peptide displacement. Potency, µM (highest dose often 114 µM), usual class: inhibitors. hit rate 4.4% among 360,000. AID 504333; also: nearly all actives have a fitted effect of over 60% in size
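Multi-concentration screen (max 110 uM) measuring displacement of acetylated histone H3 peptide from BAZ2B by AlphaScreen, using 50 nM protein, 50 nM peptide and 10 ug/mL streptavidin donor plus Ni-chelate acceptor beads.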
JMJD2A Tudor inh: JMJD2A Tudor domain (human) inhibition; Potency, µM (titrated, usually from 114 µM), hits mostly inhibitors; O75164; AID 504339; hit rate 4.4% among 390,000; AlphaScreen JMJD2A-Tudor / H3K4me3 peptide binding; also: nearly all actives have a fitted effect of over 50% in size
Target sequence (O75164 whole entry, looked up, the tested form may be a part): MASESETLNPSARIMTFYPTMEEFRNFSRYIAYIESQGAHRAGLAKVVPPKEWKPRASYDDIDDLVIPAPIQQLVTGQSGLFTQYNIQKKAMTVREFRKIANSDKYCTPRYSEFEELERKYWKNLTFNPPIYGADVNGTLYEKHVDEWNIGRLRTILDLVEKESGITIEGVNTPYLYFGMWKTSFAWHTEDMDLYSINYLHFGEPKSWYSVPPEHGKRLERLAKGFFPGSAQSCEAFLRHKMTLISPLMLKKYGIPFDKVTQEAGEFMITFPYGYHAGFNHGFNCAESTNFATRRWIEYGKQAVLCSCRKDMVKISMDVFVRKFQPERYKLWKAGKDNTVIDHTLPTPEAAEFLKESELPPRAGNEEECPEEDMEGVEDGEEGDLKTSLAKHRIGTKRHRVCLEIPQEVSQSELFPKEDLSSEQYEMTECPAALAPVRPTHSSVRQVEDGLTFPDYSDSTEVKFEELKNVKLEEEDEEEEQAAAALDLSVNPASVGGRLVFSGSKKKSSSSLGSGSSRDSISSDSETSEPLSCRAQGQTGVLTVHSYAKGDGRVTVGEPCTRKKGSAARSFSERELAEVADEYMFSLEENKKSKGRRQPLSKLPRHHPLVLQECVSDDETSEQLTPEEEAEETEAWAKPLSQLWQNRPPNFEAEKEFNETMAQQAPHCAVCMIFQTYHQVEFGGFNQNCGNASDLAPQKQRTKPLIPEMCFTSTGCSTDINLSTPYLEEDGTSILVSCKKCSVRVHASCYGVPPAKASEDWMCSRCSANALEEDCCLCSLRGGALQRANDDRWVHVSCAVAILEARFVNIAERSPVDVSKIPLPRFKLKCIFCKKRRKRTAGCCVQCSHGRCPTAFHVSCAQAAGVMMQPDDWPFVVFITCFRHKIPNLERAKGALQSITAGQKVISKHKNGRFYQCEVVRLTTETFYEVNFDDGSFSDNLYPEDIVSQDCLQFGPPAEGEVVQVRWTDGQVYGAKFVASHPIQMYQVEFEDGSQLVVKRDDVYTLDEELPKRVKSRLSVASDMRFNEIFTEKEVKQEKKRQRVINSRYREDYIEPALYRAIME
G9a inh: inhibitors of human histone lysine methyltransferase G9a; Q96KQ7; G9a H3K9 monomethylation, AlphaScreen, 2 h; Potency, µM (highest dose often 102 µM), most hits filed as inhibitors; hit rate 8.8% among 350,000; also: nearly all actives have a fitted effect of over 75% in size
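G9a (20 nM) preincubated 15 min RT with compounds, then 500 nM biotinylated H3K9 peptide and 20 uM SAM added; 2 h RT reaction. Monomethyl-H3K9 product detected by AlphaScreen with anti-H3K9me1 antibody, streptavidin donor and anti-rabbit IgG acceptor beads.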
Sfp inh: inhibitors of Bacillus subtilis Sfp phosphopantetheinyl transferase. hit rate 3.5% among 310,000. Potency, µM, hits mostly inhibitors. Biochemical Sfp PPTase activity, qHTS. AID 1490. Q9F4F7;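 also: the enzyme is Sfp with the accession as filed and its product quenches rhodamine fluorescence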
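Fluorescence-quenching assay with 15 nM Sfp, 5 uM rhodamine-CoA and 12.5 uM BHQ-2-labelled ybbR peptide in pH 7.6 Hepes/MgCl2 buffer. Enzyme was pre-incubated with compound for 15 min at room temperature. Rate was taken from the 30-min fluorescence change (525/598 nm).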
A number is an active result; . = inactive; ? = inconclusive; / = not tested or not shown; [ ] = another dose, or the depositor's remark. Calls follow the shape of the dose curve; as a rule, active = well fitted curve in the direction sought with a large enough effect; inconclusive = small, poorly fitted or top-dose-only effect, or another doubt; inactive = no such curve, though single readings can be large; an effect the other way counts as inactive or inconclusive.

SMILES | HP1b binding inh | BAZ2B block | JMJD2A Tudor inh | G9a inh | Sfp inh
CCOc1ccc(NC(=O)NC2CC(=O)N(c3ccc(OC)cc3)C2)cc1 (centres undefined) | . | . | . | . | .
Fc1ccc(Sc2ccccc2CNC2=NCCN2)cc1 | . | . | . | 6.3µM | .
CCCCN(C)CCn1c(=S)[nH]c2cc(OCC)c(OCC)cc2c1=O | . | . | . | 11.2µM | .
O=C(O)c1cc(N/N=C/C(Cl)=C/c2ccccc2)ccc1Cl | . | 35.5µM | . | 35.5µM | .
COc1c(Br)cc(/C=N/n2c(-c3ccccc3)n[nH]c2=S)c(O)c1Br | . | . | ? | / | 50µM
CC1CCN(C(=O)CSc2nnc(Cc3cc(=O)[nH]c(=O)[nH]3)n2-c2ccc(Cl)cc2)CC1 | . | . | . | 35µM | .
Cc1cc2c(cc1S(=O)(=O)C(C)CC(=O)NCc1ccco1)OCC(=O)N2 (centres undefined) | . | . | . | / | .
Cc1ccc(NC(=O)CCC(=O)c2cccs2)nc1 | . | ? | ? | 44.7µM | /
Cc1ccc(N2CC(C(=O)OCC(=O)c3ccc(C)c([N+](=O)[O-])c3)CC2=O)cc1 (centres undefined) | . | . | . | ? | /
Cn1cnnc1SCc1ccc(-c2ccc(Br)cc2)o1 | . | . | . | ? | 45µM
COc1cc(NC(=O)Nc2c[nH]c(=O)[nH]c2=O)cc(OC)c1OC | . | . | . | . | /
Fc1ccc(COc2ccccc2CNCc2ccncc2)cc1 | . | . | . | ? | .
CCC(C)n1ncn(-c2ccc(N3CCN(c4ccc(O)cc4)CC3)cc2)c1=O (centres undefined) | ? | . | 89µM | 7.9µM | .
COc1ccc(-c2n[nH]c(=S)n2/N=C/C=C\c2ccccc2OC)cc1 | . | . | 89µM | ? | .
CC1=C(C(N)=O)C(c2cccc(C)c2)n2nc(-c3cccc(C)c3)nc2N1 (centres undefined) | . | . | . | ? | /
O=C1C=CC(=O)N1CCCCCCN1C(=O)C=CC1=O | ? | . | 17.8µM | 1.58µM | 3.55µM
Cn1c(C(=O)NCCN2CCN(Cc3ccccc3)CC2)cc2c(=O)n(C)c3ccccc3c21 | . | . | . | . | .
COC(=O)c1c(C)oc2ccc(N(C(=O)c3ccncc3)S(=O)(=O)c3ccc(Br)cc3)cc12 | . | . | ? | . | /
COc1ccc(N(C(=O)c2ccncc2)S(=O)(=O)c2ccc(Cl)cc2)cc1 | . | . | . | ? | .
CC1Cc2ccccc2N1C(=O)CN(C)CC(=O)Nc1cccc(F)c1 (centres undefined) | . | . | . | .[12.7 µM] | /
S=c1[nH]c2ccc(Cl)cc2s1 | . | . | ? | 1.1µM | .
O=C(O)COc1c(-c2ccco2)oc2ccccc2c1=O | . | . | . | 45µM | .
COc1c2ccoc2nc2c(OC)c(OCC(O)C(C)(C)O)ccc12 (centres undefined) | . | . | . | . | .
CCC1=C(c2ccc(C)cc2)S(=O)(=O)N=C1N1CCC(C(=O)NCc2ccc(N(C)C)cc2)CC1 | . | ? | ? | 13µM | /
Cc1oc(-c2cccc(Cl)c2)nc1Cn1c(SCc2ccc(F)cc2)nc2cccnc21 | . | . | . | ? | /
SMILES | HP1b binding inh | BAZ2B block | JMJD2A Tudor inh | G9a inh | Sfp inh
O=C(O)c1ccc(-c2ccccc2)[nH]c1=O | . | . | .[11.4 µM] | 56µM | .
CC(=O)O[C@]1(C(C)=O)CCC2C3CCC4=CC(=O)CCC4(C)C3(F)C(O)CC21C (some centres undefined) | / | / | / | . | .
CC(=O)c1c(C)nc(C)nc1NC(=O)C(C)C | . | . | . | .[2.33 µM] | .
Cc1ccc(OCCn2c(CNc3cccc(C)c3)nc3ccccc32)cc1 | . | ? | ? | . | /
COc1ccc2[nH]c(C)c(CCNc3ccc(C(F)(F)F)cc3[N+](=O)[O-])c2c1 | ? | 28.2µM | 22.4µM | 11.2µM | .
O=C(C[C@H]1C/C=C\C[C@H](NC(=O)OCC2c3ccccc3-c3ccccc32)C(=O)O[C@@H](c2ccccc2)CNC1=O)NCCO | . | / | . | / | /
N#C/C(=C(/O)COC(=O)c1ccc(C#N)cc1)c1nc2ccccc2s1 | . | ? | ? | ? | 50µM
Nc1nc(-c2ccc(Br)s2)c(Br)s1 | . | 40µM | ? | ? | 35µM

Screening results from PubChem.
